# Source: PubChem BioAssay (EPA / NIEHS)
# Inconclusive results are not listed. Calls of active or inactive are those of the source. How the source made its calls: active means hit-call score of the fitted dose curve at least 0.9, where 1 is the maximum; inconclusive means response in the unintended direction; inactive means score below 0.9.
# Biological target: human CYP1A2, CYP1A2 (gene 1544) (UniProt P05177)
# Assay: NVS_ADME_hCYP1A2: NovaScreen (NVS) CYP450-related Enzyme Activity (ADME) Assay for human CYP1A2 (AID 2283102);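 on AC50: fluorescence from turnover of a fluorogenic substrate by recombinant insect-cell CYP1A2; potency for inhibition since loss of fluorescence marks reduced CYP1A2 activity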
# Summary of the method: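 Inhibition scored as decrease in fluorescent product versus acetonitrile negative control. Enzyme: insect-cell recombinant human CYP1A2, substrate-specific, cell-free. Reading at 0.5 h; 10 uM duplicate initial screen with positive and negative controls on every plate.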
# Chain of human CYP1A2, CYP1A2 (gene 1544) (P05177 whole entry, looked up): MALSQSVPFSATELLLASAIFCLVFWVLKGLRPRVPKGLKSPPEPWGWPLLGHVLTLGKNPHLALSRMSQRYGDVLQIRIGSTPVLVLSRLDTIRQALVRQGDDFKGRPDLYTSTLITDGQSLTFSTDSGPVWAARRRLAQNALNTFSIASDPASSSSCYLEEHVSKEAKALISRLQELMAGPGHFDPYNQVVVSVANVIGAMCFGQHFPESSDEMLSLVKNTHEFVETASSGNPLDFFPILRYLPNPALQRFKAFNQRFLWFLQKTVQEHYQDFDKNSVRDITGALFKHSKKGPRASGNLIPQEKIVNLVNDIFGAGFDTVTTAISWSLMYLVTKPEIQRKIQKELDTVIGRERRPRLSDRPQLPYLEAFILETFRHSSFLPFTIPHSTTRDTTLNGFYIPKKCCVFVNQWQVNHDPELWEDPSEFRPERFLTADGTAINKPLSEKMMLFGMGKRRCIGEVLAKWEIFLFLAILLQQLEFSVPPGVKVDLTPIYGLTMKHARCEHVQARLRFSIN
SMILES,outcome,AC50
CCCCCCCCCC,inactive,
C=CCc1cc(S(=O)(=O)c2ccc(O)c(CC=C)c2)ccc1O,,3.26 µM (active)
c1ccc(C(O[C@@H]2CCCN(CCc3ccc4c(c3)OCO4)C2)c2ccccc2)cc1,,5.35 µM (active)
CC(C)C(=O)Nc1ccc([N+](=O)[O-])c(C(F)(F)F)c1,,5.33 µM (active)
CCN(CC)C(=S)SSC(=S)N(CC)CC,,1.2 µM (active)

# Biological target: human CYP2D6, CYP2D6 (gene 1565) (UniProt P10635)
# Assay: NVS_ADME_hCYP2D6: NovaScreen (NVS) CYP450-related Enzyme Activity (ADME) Assay for human CYP2D6 (AID 2283107)
# Summary of the method: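 Biochemical fluorescence assay, insect-cell-derived enzyme. Read at 1 h; inhibition taken from loss of signal against acetonitrile. Screened at 10 uM in duplicate, with concentration series for actives.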
# Chain of human CYP2D6, CYP2D6 (gene 1565) (P10635 whole entry, looked up): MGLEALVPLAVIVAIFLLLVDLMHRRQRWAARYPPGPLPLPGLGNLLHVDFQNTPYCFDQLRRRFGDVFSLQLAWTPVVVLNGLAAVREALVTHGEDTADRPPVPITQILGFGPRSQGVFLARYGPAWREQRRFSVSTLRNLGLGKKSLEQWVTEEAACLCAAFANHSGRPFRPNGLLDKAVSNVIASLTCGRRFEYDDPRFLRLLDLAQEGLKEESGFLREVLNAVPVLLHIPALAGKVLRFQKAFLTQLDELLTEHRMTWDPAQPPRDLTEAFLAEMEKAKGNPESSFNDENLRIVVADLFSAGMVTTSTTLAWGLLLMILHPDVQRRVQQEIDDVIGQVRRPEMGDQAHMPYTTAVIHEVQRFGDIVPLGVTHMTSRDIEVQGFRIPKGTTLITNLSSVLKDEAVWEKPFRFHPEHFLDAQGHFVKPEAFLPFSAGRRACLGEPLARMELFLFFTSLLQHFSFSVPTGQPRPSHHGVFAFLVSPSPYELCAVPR
SMILES,AC50,outcome
O=C1CN(N=Cc2ccc([N+](=O)[O-])o2)C(=O)N1,4.5 µM (active),
CCCCCCCCCC,,inactive
C=CCc1cc(S(=O)(=O)c2ccc(O)c(CC=C)c2)ccc1O,0.567 µM (active),
c1ccc(C(O[C@@H]2CCCN(CCc3ccc4c(c3)OCO4)C2)c2ccccc2)cc1,1.59 µM (active),
CCn1nc(C)c2c1C(=O)NCC(c1ccc(O)cc1)=N2,6.23 µM (active),

# Biological target: human CYP2C9, CYP2C9 (gene 1559) (UniProt P11712)
# Assay: NVS_ADME_hCYP2C9: NovaScreen (NVS) CYP450-related Enzyme Activity (ADME) Assay for human CYP2C9 (AID 2283108)
# Summary of the method: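 Cell-free assay of recombinant human CYP2C9 produced in Sf9 cells, with enzyme activity read by fluorescence intensity 0.75 h after compound addition. Loss of signal versus an acetonitrile negative control indicates inhibition. Primary screen used 10 uM in duplicate; actives were retested in concentration series.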
# Chain of human CYP2C9, CYP2C9 (gene 1559) (P11712 whole entry, looked up): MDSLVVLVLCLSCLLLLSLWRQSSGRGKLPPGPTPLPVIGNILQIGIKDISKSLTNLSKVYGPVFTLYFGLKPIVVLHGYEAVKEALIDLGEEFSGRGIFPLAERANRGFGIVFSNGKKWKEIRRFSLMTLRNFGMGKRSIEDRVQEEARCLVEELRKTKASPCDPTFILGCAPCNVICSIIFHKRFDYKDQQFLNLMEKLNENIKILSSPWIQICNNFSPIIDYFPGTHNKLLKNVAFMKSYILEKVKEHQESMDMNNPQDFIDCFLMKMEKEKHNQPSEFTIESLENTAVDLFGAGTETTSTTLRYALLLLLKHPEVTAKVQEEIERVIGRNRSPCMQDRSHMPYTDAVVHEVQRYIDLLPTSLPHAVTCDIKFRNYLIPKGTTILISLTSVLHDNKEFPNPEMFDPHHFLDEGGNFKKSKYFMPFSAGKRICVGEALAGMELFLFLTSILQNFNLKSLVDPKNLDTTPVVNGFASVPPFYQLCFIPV
SMILES,AC50,outcome
Cc1nccn1-c1ccc(Sc2cccc(C3(C(N)=O)CCOCC3)c2)cc1,5.01 µM (active),
OC(Cn1cncn1)(Cn1cncn1)c1ccc(F)cc1F,,inactive
CCCCCCCCCC,15.1 µM (active),
C=CCc1cc(S(=O)(=O)c2ccc(O)c(CC=C)c2)ccc1O,0.118 µM (active),
c1ccc(C(O[C@@H]2CCCN(CCc3ccc4c(c3)OCO4)C2)c2ccccc2)cc1,6.98 µM (active),
CC(C)C(=O)Nc1ccc([N+](=O)[O-])c(C(F)(F)F)c1,,inactive
CCN(CC)C(=S)SSC(=S)N(CC)CC,3.12 µM (active),
CCCCCCCC/C=C\CCCCCCCC(=O)OC[C@@H](O)[C@H]1OC[C@H](O)[C@H]1O,16.5 µM (active),
CC[C@H](C)C(=O)O[C@H]1C[C@H](O)C=C2C=C[C@H](C)[C@H](CC[C@@H](O)C[C@@H](O)CC(=O)O)[C@H]21,,inactive
CCCOc1ccc(S(=O)(=O)N2CCN(CC)CC2)cc1-c1nc2c(CC)n(Cc3ccccn3)nc2c(=O)[nH]1,2.98 µM (active),

# Biological target: Cytochrome P450 3A4 (Homo sapiens) (UniProt P08684)
# Assay: NVS_ADME_hCYP3A4: NovaScreen (NVS) CYP450-related Enzyme Activity (ADME) Assay for human CYP3A4 (AID 2283110)
# Summary of the method: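 Cell-free assay using insect-cell-expressed human CYP3A4 with a fluorogenic substrate; fluorescence intensity was read 0.33 hour after dosing. Loss of signal relative to acetonitrile vehicle indicated inhibition. Primary single-concentration screen at 10 uM, in duplicate, then concentration series.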
# Chain of Cytochrome P450 3A4 (Homo sapiens) (P08684 whole entry, looked up): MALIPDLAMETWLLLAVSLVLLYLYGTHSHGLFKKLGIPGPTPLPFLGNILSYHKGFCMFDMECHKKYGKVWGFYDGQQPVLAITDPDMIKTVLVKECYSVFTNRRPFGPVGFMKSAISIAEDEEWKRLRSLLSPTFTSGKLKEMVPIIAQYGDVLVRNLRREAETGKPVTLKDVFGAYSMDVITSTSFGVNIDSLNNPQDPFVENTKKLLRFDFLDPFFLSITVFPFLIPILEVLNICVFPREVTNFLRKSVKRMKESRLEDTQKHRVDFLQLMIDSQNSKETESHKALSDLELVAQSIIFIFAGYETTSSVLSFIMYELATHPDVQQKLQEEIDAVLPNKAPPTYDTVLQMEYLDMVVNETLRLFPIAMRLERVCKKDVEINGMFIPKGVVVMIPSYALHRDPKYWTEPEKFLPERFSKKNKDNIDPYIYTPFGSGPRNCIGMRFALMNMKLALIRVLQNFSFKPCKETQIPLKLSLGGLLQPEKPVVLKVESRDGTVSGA
SMILES,AC50,outcome
CCCCCCCCCC,6.55 µM (active),
C=CCc1cc(S(=O)(=O)c2ccc(O)c(CC=C)c2)ccc1O,4.54 µM (active),
OCCOCCOCCO,,inactive
COc1cc(C(C)C)c2c(c1)S(=O)(=O)N(COc1cc(=O)n3cccc(OCCN4CCCCC4)c3n1)C2=O,0.9 µM (active),
